From PubChem BioAssay (EPA / NIEHS)
Several values for one entry are separate records, joined by “and”; a condition that tells them apart may be missing. Equal entries are not always repeated. Activity calls are given as the source filed them. How the source made its calls: active means hit-call score of the fitted dose curve at least 0.9, where 1 is the maximum; inactive means score below 0.9.

Experiments:
[1] = BSK_BT_PBMCCytotoxicity: PBMC Cytotoxicity Assessment in the BioMAP Diversity Plus: BT Assay (AID 2284225); settings: primary human B cells with PBMC;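 further: PBMC viability measured by Alamar Blue dye reduction fluorescence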
Method in brief: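 Viability by Alamar Blue reduction (6 h, ex/em 546/580 nm) after 90 h culture of SEB/TSST-1-activated PBMC (20 ng/mL each) given compound 1 h before activation. DMSO served as baseline for curve fitting.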

[2] = read-out: Secreted IgG (sIgG), gene 3500; assay: BSK_BT_sIgG: BioMAP Diversity Plus: BT Assay for Secreted IgG (sIgG) Biomarker Activity (AID 2284226); settings: primary human B cells with PBMC
Method in brief: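 Cells (B cells with peripheral blood mononuclear cells) are dosed, cultured 24 h, then supernatant IgG is measured by ELISA. DMSO serves as negative control; curves are fitted for signal increase.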

[3] = read-out: Interleukin 6 (IL6), IL6 (gene 3569); assay: BSK_BT_xIL6: BioMAP Diversity Plus: BT Assay for Interleukin 6 (IL6) Biomarker Activity (AID 2284228); settings: primary human B cells with PBMC
Method in brief: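 Human B cell plus PBMC co-culture exposed to test chemical for 24 h; secreted IL-6 quantified by Luminex xMAP bead assay. Activity fitted in the positive direction against DMSO as negative control and baseline.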

[4] = read-out: Interleukin 17A (IL17A), IL17A (gene 3605); assay: BSK_BT_xIL17A: BioMAP Diversity Plus: BT Assay for Interleukin 17A (IL17A) Biomarker Activity (AID 2284229); settings: primary human B cells with PBMC
Method in brief: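 B cells co-cultured with PBMC were exposed to test chemicals, and secreted IL-17A was quantified 24 h after dosing by Luminex xMAP bead immunoassay. Activity was fitted in the gain direction against DMSO as baseline.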

[5] = read-out: Tumor necrosis factor (Homo sapiens) (UniProt P01375); assay: BSK_BT_xTNFa: BioMAP Diversity Plus: BT Assay for Tumor necrosis factor alpha (TNF-alpha) Biomarker Activity (AID 2284230); settings: primary human B cells with PBMC
Method in brief: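 Endpoint derived in the positive direction versus DMSO vehicle. Cells: B cells together with PBMC, exposed 24 h before TNF-alpha in the medium was read on the Luminex xMAP platform.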

[6] = read-out: Vascular cell adhesion molecule 1 (VCAM1), VCAM1 (gene 7412); assay: BSK_MyoF_VCAM1: BioMAP Diversity Plus: MyoF Assay for Vascular cell adhesion molecule 1 (VCAM1) Biomarker Activity (AID 2284231); settings: primary human lung fibroblasts
Method in brief: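 Primary human lung fibroblasts were dosed with test chemical for 24 h, then cell-surface VCAM-1 was measured by ELISA. Activity was fitted in the positive direction against DMSO as negative control and baseline.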

[7] = read-out: Collagen I, COL1A1 (gene 1277); assay: BSK_MyoF_CollagenI: BioMAP Diversity Plus: MyoF Assay for Collagen I Biomarker Activity (AID 2284238); settings: primary human lung fibroblasts
Method in brief: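 Human lung fibroblasts were exposed to test chemical for 24 h, then Collagen I was quantified by ELISA. Activity was fitted in the increasing direction against DMSO as the negative control and baseline.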

[8] = read-out: Collagen III, COL3A1 (gene 1281); assay: BSK_MyoF_CollagenIII: BioMAP Diversity Plus: MyoF Assay for Collagen III Biomarker Activity (AID 2284239); settings: primary human lung fibroblasts
Method in brief: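 Human lung fibroblasts were dosed with chemicals and, 24 hours later, collagen III was measured by ELISA. Activity was fitted in the positive direction against the DMSO negative-control baseline.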

Measured: AC50

Tumor necrosis factor (Homo sapiens), sequence (P01375 whole entry, looked up): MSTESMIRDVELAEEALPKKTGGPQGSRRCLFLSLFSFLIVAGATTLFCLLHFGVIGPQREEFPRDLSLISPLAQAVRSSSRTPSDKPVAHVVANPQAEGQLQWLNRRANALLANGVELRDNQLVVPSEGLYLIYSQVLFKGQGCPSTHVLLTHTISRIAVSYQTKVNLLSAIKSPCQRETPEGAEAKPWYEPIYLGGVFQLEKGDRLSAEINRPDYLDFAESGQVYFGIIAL

CCCCCCOC(=O)CCCCC(=O)OCCCCCC
not listed: [8]
inactive: all other assays above

CCN1CN(CC)CN(CC)C1
not listed: [8]
inactive: all other assays above

COc1ccc(C(=O)c2ccccc2)c(O)c1
not listed: [8]
inactive: all other assays above

O=C(Cl)c1c(Cl)c(Cl)c(C(=O)Cl)c(Cl)c1Cl
not listed: [8]
inactive: all other assays above

Nc1cccc(N)n1
not listed: [8]
inactive: all other assays above

CC1(C)CC(O)CC(C)(C)N1[O]
inactive: all assays above

CCCCCCCO
not listed: [8]
inactive: all other assays above

CCCCCCCCC(CO)CCCCCC (stereo not drawn)
active: [2] 33.7 µM | [3] 30.2 µM
inactive: all other assays above

C=CC(=O)OCC(C)OCC(C)OCC(C)OC(=O)C=C (stereo not drawn)
active: [1] 13.1 µM | [2] 3.06 µM | [3] 5.07 µM | [4] 7.92 µM | [5] 10.3 µM | [6] 30.1 µM | [7] 30.4 µM

O=C1CCCCCCCCCCC1
not listed: [8]
inactive: all other assays above

c1ccc2c(c1)[nH]c1ccccc12
not listed: [8]
inactive: all other assays above

CCCCCCCCCCCC(C)=O
inactive: all assays above

C=CC(=O)NCOCCCC
inactive: all assays above

Clc1cc(Cl)c(Cl)c(Cl)c1Cl
active: [6] 20 µM
not listed: [8]
inactive: all other assays above

c1ccc2sc(SSN3CCOCC3)nc2c1
active: [1] 13.2 µM | [2] 8.43 µM | [3] 13.3 µM | [4] 20 µM | [5] 24.3 µM | [6] 30.4 µM | [7] 15.5 µM

Fc1ccc(Br)cc1
not listed: [8]
inactive: all other assays above

COC(OC)(C(=O)c1ccccc1)c1ccccc1
not listed: [8]
inactive: all other assays above

O=C(Oc1ccccc1)c1ccccc1C(=O)Oc1ccccc1
active: [1] 20 µM | [6] 20 µM
inactive: all other assays above

COc1ccc(C(=O)/C(Br)=C\C(=O)O)cc1
active: [1] 27.6 µM and 25.4 µM | [2] 6.83 µM and 8.75 µM | [3] 20 µM | [4] 24.3 µM and 25.6 µM | [5] 31.3 µM and 29.5 µM | [6] 25.5 µM and 10.5 µM
inactive: [7]

CCNc1nc(NC(C)(C)C)nc(OC)n1
active: [2] 13.9 µM
inactive: all other assays above

CCc1cccc(C)c1N(C(=O)CS(=O)(=O)O)C(C)COC (stereo not drawn)
inactive: all assays above

C=CC(=O)OCCCCCCOC(=O)C=C
active: [1] 14.3 µM | [2] 5.85 µM | [3] 7.22 µM | [4] 6.04 µM | [5] 13.1 µM | [6] 20 µM | [7] 34.4 µM | [8] 25.7 µM

O=C1CCCCCCCCCCCN1
inactive: all assays above

CC(C)CCCCCOC(=O)CS
not listed: [8]
inactive: all other assays above

CCOC(=O)C1=NN(c2ccc(Cl)cc2Cl)C(C)(C(=O)OCC)C1 (stereo not drawn)
active: [2] 20 µM
not listed: [8]
inactive: all other assays above

CC(c1cc(C(C)(C)C)cc(C(C)(C)C)c1O)c1cc(C(C)(C)C)cc(C(C)(C)C)c1O
active: [1] 30.2 µM | [2] 5.95 µM | [3] 32.3 µM | [4] 17.2 µM | [5] 26.5 µM
inactive: [6] | [7]

CCCCC1C(=O)N(c2ccccc2)N(c2ccccc2)C1=O
not listed: [8]
inactive: all other assays above
